An excerpt weighted towards active compounds, which were near 21% of everything screened.
D3 ag: D3 dopamine receptor (human) agonism. D3R DiscoveRx beta-arrestin cells, luminescence, 90 min. max activation, %. hit rate 0.58% among 410,000. AID 652048; in the data active means max activation above about 30%; further: 0% is about no effect
Target sequence (P35462 whole entry, looked up): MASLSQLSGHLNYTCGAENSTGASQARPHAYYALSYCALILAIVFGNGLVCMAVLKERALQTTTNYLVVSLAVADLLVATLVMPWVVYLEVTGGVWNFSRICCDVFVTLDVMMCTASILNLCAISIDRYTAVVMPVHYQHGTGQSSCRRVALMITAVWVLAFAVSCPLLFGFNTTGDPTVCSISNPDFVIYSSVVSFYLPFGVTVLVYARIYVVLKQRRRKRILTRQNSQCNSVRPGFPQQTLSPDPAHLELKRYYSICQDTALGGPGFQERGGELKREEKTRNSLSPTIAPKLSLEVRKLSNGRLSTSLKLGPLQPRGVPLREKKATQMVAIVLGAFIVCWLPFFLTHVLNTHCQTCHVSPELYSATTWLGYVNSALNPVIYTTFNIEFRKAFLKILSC
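Agonist mode: compounds and dopamine controls were applied to plated cells for 90 min at 37 degrees C after an overnight attachment at 1500 cells/well. Luminescent read-out followed 30 - 60 minutes at room temperature with DiscoveRx detection reagent.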
DRD3 antagonist: blocks the human D3 dopamine receptor | max response, negative = inhibition, % | D3R cells, DiscoveRx beta-arrestin luminescence, antagonist mode; active compounds read low | hit rate 2.5% among 360,000 | P35462 | AID 652054; in the data active means max response below about -50%; inconclusive means no clear call, values can overlap the other calls; further: on the % scale 0 is the no-effect control and ±100 the full control effect
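Cells plated overnight at 1500 cells/well, then exposed to library compounds with dopamine controls for 90 minutes at 37 degrees C. DiscoveRx reagent added for 30–60 minutes at room temperature; luminescence read, quantitative HTS format.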
IL-1B inflam inh: blocks inflammasome-driven IL-1 beta release; THP-1 LPS/ATP IL-1B secretion, AlphaLISA, 16 h; active compounds read low; activity change, % at 57.5 µM; hit rate 4.7% among 360,000; in the data active means activity change below about -50%; inconclusive means mostly about -30% to -49%; further: on the % scale 0 is the no-effect control and ±100 the full control effect
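Secreted IL-1B measured by AlphaLISA bead assay after 16 h compound exposure of THP-1 cells; compounds (final up to 57.5 uM) added 1 h before LPS (250 ng/mL) and ATP (1.25 mM) stimulation; lower signal means less secretion.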
ClpP mod: qHTS Assay for Activators of ClpP. hit rate 1.9% among 340,000. Potency, µM (series often up to 57.5 µM), inactives show at the highest dose activity change, negative = active. purified B. subtilis ClpP, FRET peptide cleavage, 20 min. ATP-dependent Clp protease proteolytic subunit (Bacillus subtilis (strain 168)), P80244; active means well fitted falling curve with a large enough effect; inconclusive means small, poorly fitted or top-dose-only effect; inactive means no such curve, though single readings can be large or run the other way; further: potency means the concentration at half of the fitted maximal effect; the source files actives as falling curves though it sought activators and does not explain the sign; nearly all actives have a fitted effect of over 65% in size
Target sequence (P80244 whole entry, looked up): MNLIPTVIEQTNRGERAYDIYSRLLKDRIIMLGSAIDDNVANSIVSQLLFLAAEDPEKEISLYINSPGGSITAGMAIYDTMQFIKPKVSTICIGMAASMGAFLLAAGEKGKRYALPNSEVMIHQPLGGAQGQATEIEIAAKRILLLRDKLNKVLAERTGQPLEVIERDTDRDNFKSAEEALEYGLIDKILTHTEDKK
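FRET quenching reversal measured ClpP activation: 10 microg/mL B. subtilis ClpP at pH 8 with the FRET-FV decapeptide, read at 430 nm after 320 nm excitation. The 20-min minus 0-min signal was scaled between DMSO/no-enzyme wells and ADEP (5.8 microM final).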
DT40 TDP1 no CPT: qHTS for Inhibitors of human tyrosyl-DNA phosphodiesterase 1 (TDP1): qHTS in cells in absence of CPT; hit rate 15% among 420,000; DT40 Tdp1-/- hTDP1 cells, no CPT, ATP luminescence, 48 h; Potency, µM (series often up to 46.2 µM), inactives show at the highest dose activity change, negative = growth inhibition, usual class: inhibitors; further: potency means the concentration at half of the fitted maximal effect; on the % scale 0 is the no-effect control and ±100 the full control effect; nearly all actives have a fitted effect of over 55% in size
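Chicken DT40 Tdp1-/- cells complemented with human TDP1, screened without camptothecin (DMSO vehicle only), 400 cells/well. Compounds pin-transferred, cells incubated at 37 °C for at least 48 hr. Growth read as ATP-dependent luminescence (CellTiter-Glo, 30 min at RT).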
TDP1 cell CPT: DT40-hTDP1 cell growth loss with CPT | chicken DT40 Tdp1-/-;hTDP1 cells + 20 nM CPT, ATP luminescence, 48 h | hit rate 12% among 420,000 | Potency, µM (titrated, usually from 46.2 µM), for the others: at the top dose activity change, negative = growth inhibition, hits mostly inhibitors; further: potency means the concentration at half of the fitted maximal effect; on the % scale 0 is the no-effect control and ±100 the full control effect; nearly all actives have a fitted effect of over 55% in size
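Cell growth measured by CellTiter-Glo luminescence after a minimum 48 h, 37 C compound exposure with 20 nM CPT in Tdp1-knockout DT40 cells stably expressing hTDP1, seeded 400/well; qHTS titration format.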
Active calls of the source: *; ? = inconclusive; / = not tested or not shown; [ ] = dose if it differs, or a comment. Unless noted, the call rests on the fitted dose curve; in most records, active means well fitted inhibition curve with a large enough effect; inconclusive means small, poorly fitted or top-dose-only effect; inactive means flat fitted curve, though single readings scatter.

SMILES	D3 ag	DRD3 antagonist	IL-1B inflam inh	ClpP mod	DT40 TDP1 no CPT	TDP1 cell CPT
CCOC(=O)N1CCN(C(=O)c2ccc3c(=O)n(-c4ccccc4F)c(=S)[nH]c3c2)CC1	4	0	56	-11%	-6%	-17%
O=C1CC(N2CCN(c3ccc(O)cc3)CC2)C(=O)N1Cc1cccs1 (stereo unspecified)	4	-5	13	-1%	?	-13%
COc1cccc(S(=O)(=O)NCc2ccc(C(=O)Nc3cccc(Cl)c3)cc2)c1	-10	3	?	-1%	26µM*	21µM*
Nc1c(C(=O)Nc2ccccc2)sc2nc3c(c(-c4ccco4)c12)CCCC3	2	7	-51*	-1%	?	?
Cn1nc(C(F)(F)F)c(-c2cccc(C(F)(F)F)c2)c1NC(=O)Nc1ccc(F)cc1	-6	0	-1	/	15µM*	16µM*
Cn1c(=O)c(-c2ccc(Cl)cc2)nc2cnc(N3CCNCC3)nc21	/	/	/	/	16µM*	10µM*
COc1ccc(/C=N\NC(=O)c2sccc2C)cc1Cn1nc(C)cc1C	1	-6	-13	-5%	?	7.3µM*
CC(=O)Nc1ccc(NC(=O)C2Cc3c(-c4ccc5c(c4)OCO5)ccnc3O2)cc1 (stereo unspecified)	6	-21	-2	4%	-6%	-7%
Cc1ccccc1S(=O)(=O)NC(=NCc1ccc(F)cc1)c1ccccc1	1	4	-14	1%	?	?
O=C(NCc1cc2ccccc2[nH]1)c1ccccc1F	-7	-26	-64*	4%	-5%	-19%
Cc1ccnn1CCC(=O)N1CCCC(N2CCN(c3cccc(Cl)c3)CC2)C1 (stereo unspecified)	-4	-4	2	1%	?	?
Clc1ccccc1CN(Cc1ccccc1)C(c1cccs1)c1nnnn1C1CCCC1 (stereo unspecified)	-8	-13	?	0%	21µM*	?
Cc1ccc(Cn2c(CN3CCN(C(=O)c4ccco4)CC3)nc3c2c(=O)n(C)c(=O)n3C)cc1	37*	20	17	0%	-10%	-3%
c1csc(C(c2nnnn2C2CCCC2)N2CCOCC2)c1 (stereo unspecified)	4	?	-18	-2%	-2%	-10%
FC(F)(F)c1ccc(CSc2ccccn2)cc1	0	-11	-61*	/	-26%	-3%
Cc1cccc(CNC(=O)CN2C(=O)CCn3nc(-c4cn(C)c5ccccc45)cc32)c1	-19	/	/	-17%	?	?
COc1ccc(C)cc1S(=O)(=O)Nc1cc2c3c(c1)CC(=O)N3CCC2	3	11	30	2%	?	?
Cc1cccc(Cn2c(=O)n(CCCC(=O)NCc3ccco3)c(=O)c3ccccc32)c1	-1	-3	?	-16%	21µM*	9.2µM*
Cc1cc(N2CCCC2)ccc1/C=C1/C(=O)N(C)C(=S)N1C	3	-8	27	/	8.2µM*	9.2µM*
O=C(NN=Cc1ccc(O)cc1)C(=O)NN=Cc1ccc(O)cc1	13	3	13	/	-15%	27%
COc1ccccc1Cn1c(C)c(C(=O)NCc2cccc(C)c2)sc1=O	-4	-57*	?	1%	-14%	?
CCCOc1ccc(NC(=O)CNC(=O)c2cc(OC)cc(OC)c2)cc1OCCC	-20	-58*	7	-1%	-25%	4%
Cc1ccccc1CSc1nc2cc(C(=O)NC3CCCC3)ccc2c(=O)n1Cc1ccccc1	-15	/	/	-6%	-13%	-1%
CCSc1nnc(C(C)NC(=O)c2ccc(OC)cc2)n1C (stereo unspecified)	/	/	/	/	-13%	9%[9.04 µM]
O=C(/C=C/Nc1ccc(Oc2ccccc2Cl)cc1)c1ccco1	-10	2	-23	/	15µM*	18µM*
SMILES	D3 ag	DRD3 antagonist	IL-1B inflam inh	ClpP mod	DT40 TDP1 no CPT	TDP1 cell CPT
CN(C)C(=O)CCCCCCCCC(=O)N(C)C	-2	4	/	/	4%	11%
C[C@@H]1CN([C@H](C)CO)C(=O)CCCn2cc(nn2)CO[C@H]1CN(C)C(=O)C1CCCCC1	-8	12	-9	-3%	7%	-4%
O=C(O)C1C2C=CC(O2)C1C(=O)Nc1cccc(C(F)(F)F)c1 (stereo unspecified)	1	3	2	1%	10%	-2%
COc1ccc(-n2c(C)cc(C(=O)CN3C(=O)NC4(CCCc5sccc54)C3=O)c2C)cc1 (stereo unspecified)	-2	-2	-5	-5%	21µM*	16µM*
Cc1cc(N/N=C/c2cccc(Cl)c2)nc(-n2nc(C)cc2C)n1	2	-17	8	-1%	0.82µM*	0.58µM*
O=C(Nc1ccc(Cl)cn1)c1cccc(F)c1	1	15	11	1%	4.6µM*	7.3µM*
COc1ccc2nc(NC(=O)c3ccc([N+](=O)[O-])o3)sc2c1	-6	?	-88*	0%	13µM*	23µM*
CCOc1ccc(Br)cc1S(=O)(=O)Nc1ccc(NC(=O)c2ccccc2C)cc1	-5	0	-2	0%	-12%	-14%
COc1ccccc1OCc1nc2ccccc2n1Cc1ccccc1	-3	/	/	-1%	16µM*	?
O=C(O)/C=C/c1cn(-c2ccccc2)nc1-c1ccc2c(c1)OCCO2	-1	-7	26	/	?	-13%
CCc1ccc(-c2nn(CC(=O)NCc3ccccc3)c3c2cnc2ccc(C)cc23)cc1	-8	/	/	-5%	-13%	-11%
S=C(NN=Cc1ccc2c(c1)OCO2)NN=Cc1ccc2c(c1)OCO2	-7	-10	3	/	23µM*	23µM*
CC1ON=C(c2ccc(F)cc2)NC1=O (stereo unspecified)	0	10	5	-6%	18%	12%
Cc1ccc(C)c(NC(=O)c2cnn3ccccc23)c1	-5	-11	39	-3%	12µM*	5.8µM*
COc1ccc(C(CNC(=O)c2oc3c(Cl)cccc3c2C)N2CCCC2)cc1 (stereo unspecified)	-11	?	?	0%	23µM*	16µM*
COc1cc(Cl)c(C)cc1N1C(=O)[C@@H]2C[C@H]1CN2Cc1ccccn1	/	/	/	/	-17%	-3%

Source: PubChem BioAssay
